From PubChem BioAssay
NPR1 antag – human Npr1 receptor antagonism. Potency, µM (highest dose often 46.3 µM), for the others: top-dose activity change, negative = inhibition, hits mostly inhibitors. HEK293 hNpr1 GloSensor cGMP, ANP-stimulated luminescence. P16066. AID 1347048. actives 1.6% (n = 76,000); calls by dose curve; also: nearly all actives have a fitted effect of over 60% in size
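HEK293 cells stably expressing human Npr1 and cGMP GloSensor pGS-40F, loaded 2 h with 2% GloSensor reagent, given compound 30 min at room temperature. Luminescence read before and 20 min after 0.1 nM hNppA.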
3T3 cytotox – kills NIH 3T3 cells; NIH 3T3 viability, CellTiter-Glo ATP luminescence, 48-72 h; Potency, µM (series often up to 96.7 µM), without a hit: top-dose activity change, negative = cytotoxicity, usual class: inhibitors; actives 4.3% (n = 94,000); AID 1345082; also: nearly all actives have a fitted effect of over 55% in size
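Viability of NIH 3T3 cells after 48 or 72 hr compound treatment at 37 °C was assessed by CellTiter-Glo, with luminescence imaged following a 10 min room-temperature step.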
GPT2 inhibitor – inhibitors of human GPT2 alanine aminotransferase; Recombinant GPT2, coupled pyruvate oxidase/HRP Amplex Red fluorescence; Potency, µM (series often up to 57.7 µM), for the others: at the top dose activity change, negative = inhibition, usual class: inhibitors; actives 0.25% (n = 100,000); Q8TD30; also: nearly all actives have a fitted effect of over 60% in size
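Recombinant GPT2 (10ng/uL) with 250uM a-KG and 2mM L-alanine, 30 min at room temperature, in HEPES pH 7.5 buffer. Pyruvate detected by pyruvate oxidase/HRP/Amplex Red fluorescence after 30 min in the dark; AOA (50uM) as positive control.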
FLuc inh – inhibitors of firefly (Photinus pyralis) luciferase; P08659; actives 2.5% (n = 76,000); Potency, µM (titrated, usually from 115 µM), most hits filed as inhibitors; AID 1347043; purified P. pyralis luciferase, luminescence, biochemical; also: nearly all actives have a fitted effect of over 65% in size
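Luminescence read by CCD imager after adding enzyme (10nM final) to wells holding compound, titrated in qHTS. Substrates 10uM each D-luciferin and ATP; buffer 50mM Tris acetate pH 7.5, 10mM Mg acetate, Tween-20, BSA.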
HEK293 tox – kills HEK 293 cells | Potency, µM (highest dose often 115 µM), for the others: at the highest dose activity change, negative = cytotoxicity, hits mostly inhibitors | AID 1345083 | HEK 293 viability, ATP luminescence (CellTiter-Glo), 48-72 h | actives 6.6% (n = 94,000); also: nearly all actives have a fitted effect of over 60% in size
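HEK 293 cells at 250 cells/well were exposed to compounds by pintool transfer for 48 or 72 hr at 37 degree Celsius, 5% CO2. Viability was read as ATP-coupled luminescence with CellTiter-Glo after 10 min at room temperature.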
Numbers without * were called inactive; i = inactive; u = inconclusive; x = no result given; [ ] = remark or other dose. Most compounds without a hit are left out; they make up all but 10% or so of the library. Unless noted, calls follow the shape of the dose curve; as a rule, active = well fitted curve in the direction sought with a large enough effect; inconclusive = small, poorly fitted or top-dose-only effect, or another doubt; inactive = no such curve, though single readings can be large; an effect the other way counts as inactive or inconclusive. % is scaled to controls: 0 for no effect and ±100 for the full control effect; potency is read from the fitted curve at half-maximal effect.

SMILES	NPR1 antag	3T3 cytotox	GPT2 inhibitor	FLuc inh	HEK293 tox
O=C1c2c(nc(CNCc3ccccc3)n2Cc2ccccc2)NCCN1CC1CC1	-10%[70.6 µM]	u	-11%[88.5 µM]	i	u
O=C(Nc1ccc(F)cc1)C1CCCCN1Cc1ccc(-c2cccs2)cc1 (stereo not given)	x	u	i	x	u
Cn1ccnc1C(=O)N1C[C@@H](Oc2cccnc2)C[C@H]1C(=O)N1CCCC1	-9%	-15%	-13%	i	-13%
CN1C[C@H](O)C[C@H]1c1nc(-c2ccc3c(c2)OCO3)no1	-14%[70.6 µM]	-21%[230 µM]	-4%[88.5 µM]	28µM*	-25%[230 µM]
COc1ccccc1CN1CCNc2cc(-c3ccnc(C)c3)ncc2C1	-4%[70.6 µM]	u	-5%[88.5 µM]	71µM*	89µM*
O=C(Nc1nccs1)[C@@H]1C[C@@H](c2ccc(F)cc2)N(Cc2ccccc2)C1	u	u	2%[88.5 µM]	i	40µM*
COC1CCCN(c2ncccc2-c2cc(-c3ccccc3)nc3c(C)noc23)C1 (stereo not given)	-30%[70.6 µM]	u	0%[88.5 µM]	i	79µM*
COc1ccc(-c2nccc3c(=O)cc(-c4cccnc4)oc23)cc1OC	0%[70.6 µM]	22µM*	4%[88.5 µM]	i	-7%[172 µM]
Cc1cccc(-c2nc3cc4c(cc3cc2CN2CCC[C@H]2C(N)=O)OCO4)c1	4%	u	3%	i	u
COc1ccc(OC)c(S(=O)(=O)N[C@H]2CO[C@H]3[C@@H]2OC[C@H]3OC(=O)Nc2cccc(C(C)=O)c2)c1	2%	-3%	1%	i	-5%
CN(CC1CCOC1)S(=O)(=O)c1ccc(Br)cc1 (stereo not given)	1%	3%	4%	i	3%
COc1ccc(NC(=O)CC2CCCN(c3cnn(CC4CC4)c(=O)c3)C2)cc1 (stereo not given)	0%	28µM*	-9%	i	u
COc1cccc(CC(=O)N2CC[C@@H](NC(=O)c3ccncc3)[C@H](O)C2)c1	11%	-20%	0%	i	i
CCOC(=O)C1(C/C=C/c2ccccc2)CCCN(C(=O)C2CCOCC2)C1 (stereo not given)	-25%	-7%	1%	i	89µM*
CNC(=O)c1cc(-c2ccc(C(F)(F)F)cc2)nc2c1cnn2C	x	u	x	x	-20%
CC1Oc2ccc(NC(=O)Cc3ccc(F)cc3)cc2CN(Cc2ccc(Cl)cc2)C1=O (stereo not given)	-24%	28µM*	-5%	i	40µM*
Cc1ccc(-c2ccccc2CN)cc1Cl	x	35µM*	i	x	35µM*
Cn1cnc2cc(Nc3ccc(Cl)cc3F)cc(C(=O)NCc3cccnc3)c21	-14%[70.6 µM]	u	u	i	u
FC(F)(F)c1cccc(CN2CCOC[C@H](Oc3cccnc3)C2)c1	-4%[70.6 µM]	u	-17%[88.5 µM]	i	u
COc1ccc(OC)c(CN2CCCn3nc(C)c(-c4ccnn4C(C)C)c32)c1	-18%[70.6 µM]	-18%[138 µM]	2%[88.5 µM]	i	u
Cc1ccc(CNC(=O)c2ccc3c(c2)n(Cc2ccccc2)c(=O)c2ccnn23)o1	-16%	u	-3%	i	u
COc1ccc(Cl)cc1C(=O)N1CCCN(c2cc(-c3ccc(C)c(C)c3)[nH]n2)CC1	-20%	40µM*	u	i	u
N#Cc1cccc(NC(=S)N[C@H]2CO[C@H]3[C@@H]2OC[C@@H]3n2cc(-c3ccccn3)nn2)c1	-1%[70.6 µM]	u	-8%[88.5 µM]	u	u
COc1ccc(OC)c(CN2CCNc3cc(-c4ccccc4)ncc3C2)c1	-6%[70.6 µM]	u	i	40µM*	112µM*
Cc1cc(C)cc(C(=O)NC2CCCN(c3cc(-c4ccc(F)cc4)[nH]n3)C2)c1 (stereo not given)	-10%	u	-27%	i	45µM*
SMILES	NPR1 antag	3T3 cytotox	GPT2 inhibitor	FLuc inh	HEK293 tox
CN(Cc1cccc2ccccc12)C1CCCc2ccccc21 (stereo not given)	24%[70.6 µM]	-7%[138 µM]	-5%[88.5 µM]	i	3%[172 µM]
Cc1cccc(-c2nc3cc(C(=O)NC4CCCCCC4)ccc3o2)n1	x	u	1%	x	u
COc1ccccc1Nc1ncc2c(n1)CN(C(=O)c1ccc(Cl)cc1)CCN2	-30%[70.6 µM]	u	-5%[88.5 µM]	i	u
COc1cccc(C(=O)N2CCCC(n3cc(-c4nc(-c5ccccc5)no4)nn3)C2)c1 (stereo not given)	u	u	i	u	u
O=C1CN(Cc2ccc(-c3cc(F)cc(F)c3)cc2)CCN1c1nccc(Cl)n1	-22%	u	-4%	i	45µM*
COc1ccc(CN2CCc3nc(C(=O)Nc4ccc(Cl)cc4)oc3CC2)cn1	4µM*	u	0%[88.5 µM]	u	u
CN(C)C(=O)C(C)(C)Oc1nn(Cc2cccc(Cl)c2)c2ccccc12	-10%[70.6 µM]	u	-13%[88.5 µM]	i	79µM*
O=C(CCc1ccnc(N2CCCC2)c1)N1CCN(c2cccc(Cl)c2)CC1	-15%	u	i	i	32µM*
CN(Cc1ccccc1C(F)(F)F)C(=O)Nc1ccc(Cl)cc1	-19%[70.6 µM]	35µM*	-9%[88.5 µM]	i	u
CCCNC(=O)c1coc(COc2ccc3c(c2)C(c2ccc(F)cc2)N(C(=O)C(C)C)CC3)n1 (stereo not given)	-12%	22µM*	2%	i	u
Cc1ccc(NS(=O)(=O)c2ccccc2)c(=O)n1CC(=O)NC1CCCC1	0%	1%	u	i	12%
COc1ccc(CCN(C)C(=O)CC(c2cccc(F)c2)c2cn(C)c3ccccc23)cc1OC (stereo not given)	-25%	u	-11%	i	40µM*
O=C(Nc1ccc(Cl)cc1)c1nc2c(o1)CCN(Cc1nccs1)CC2	2.2µM*	u	i	22µM*	u
COc1ccc(-c2cccc(C(=O)NCCCc3ccccc3)c2)nn1	x	u	x	x	79µM*
Cc1cccc2nc(C(=O)N3CCn4nc(Cc5ccccc5)cc4C3)cn12	u	u	1%	i	45µM*
c1ccc(-c2cc3c(cn2)NCCN(CC2CC2)C3)cc1	-8%[70.6 µM]	u	i	u	-26%[230 µM]
CCc1noc(-c2cccn3c(CNC(=O)c4ccc5ccccc5n4)nnc23)n1	-6%	u	-1%	i	35µM*
COc1ccccc1-c1noc(CCC(=O)N2CCC(Cc3noc(C)n3)CC2)n1	-2%	-20%	4%	i	-25%
O=C(C1CC(=O)N(C2CC2)C1)N1CCCN(Cc2ccccn2)CC1 (stereo not given)	5%	-5%	-7%	i	-22%
Cc1ccc(OCCC2CCN(C(=O)CCc3ccccc3)C2)cc1 (stereo not given)	-1%	u	u	i	u
COCCn1ncc(N2CCCC(CC(=O)NCc3cccc(F)c3)C2)cc1=O (stereo not given)	1%	0%	-19%	i	9%
